Sampled rows, rich in hits. Any-hit rate of the full collection: about 1.6%.
KCNQ2 block: inhibitors of rat KCNQ2 potassium channel; B-score at 10 µM; CHO-K1 KCNQ2, FluxOR thallium flux, 20 min; hits give low values; 310,000 compounds, 1.1% hits;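 active means fluorescence ratio B-score at most minus 3 library SDs, with starting brightness B-score within 2 library SDs, cut at about -5.5 in these data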
KCNQ2 pot: enhances the rat KCNQ2 potassium channel. O88943. CHO-K1 KCNQ2, FluxOR thallium flux fluorescence; hits give high values. B-score at 10 µM. 310,000 compounds, 0.54% hits. AID 2239;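 active means fluorescence ratio B-score at least 3 SD of library B-scores, with initial fluorescence B-score within 3 of them, cut at about 5.3 in these data; same plate scores as AID 2156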;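 further: B-score of peak minus minimum over baseline fluorescence ratio after K+ and Tl+ stimulus; positive B-score means potentiation of KCNQ2 with more thallium influx and brighter signal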
Numbers without * were called inactive; i = inactive; x = not tested or not shown.

SMILES | KCNQ2 block | KCNQ2 pot
CCOC(=O)C1CCCN(C2=C(NS(=O)(=O)c3ccc(Br)cc3)C(=O)c3ccccc3C2=O)C1 (configuration not stated) | -6.7* | -6.7
O=C(CCNC(=O)C1CCN(S(=O)(=O)c2ccc(F)cc2)CC1)Nc1ccccc1 | i | x
CCOC(=O)c1ccc(NC(c2ccc(N(C)C)cc2)P(=O)(OC(C)C)OC(C)C)cc1 (configuration not stated) | -6.5* | -6.5
COc1ccc(N2C(=O)CC(N3CCCC4CCCCC43)C2=O)cc1 (configuration not stated) | i | x
Nc1nnc(SCC(=O)Nc2ccc(N3CCOCC3)cc2)s1 | i | x
O=C(NC1=C(NC2CCS(=O)(=O)C2)C(=O)c2ccccc2C1=O)c1ccccc1 (configuration not stated) | i | 6.2*
O=C1NCCCc2c1oc1ccc(O)cc21 | i | 0.28
Cc1ccc(C(=O)c2c3ccccc3[n+]([O-])n2[C@@H](C)C(N)=O)cc1 | i | 0.72
Cc1ccc(N2CC(C(=O)Nc3cc(C)ccc3F)CC2=O)cc1 (configuration not stated) | i | 0.01
CC(Oc1ccc(Cl)cc1Cl)C(=O)NCCCCc1ccccc1 (configuration not stated) | i | x
O=c1c2ccccc2nc2ccc(NCc3ccco3)nn12 | i | 0.02
COc1cccc(-c2noc(C3CCCN(S(=O)(=O)c4cccc(Cl)c4C)C3)n2)c1 (configuration not stated) | -6* | -6
COc1nnc(-c2ccc(N3CCCCC3)c(NC(=O)C3CCCCC3)c2)c2ccccc12 | -6.2* | -6.2
Cc1ccc(/C=C/C(=O)N2CCN(c3ccc(F)cc3)CC2)o1 | i | x
CCN(CC)S(=O)(=O)c1cccc(-c2nnc(SCC#N)n2Cc2ccccc2)c1 | -5.7* | -5.7
CCCCCCCCCCOC(=O)Cn1c(COc2ccc(Cl)cc2)[n+](C)c2ccccc21 | i | x
CCN(CC)C(=O)C(Sc1nnnn1-c1ccc(O)cc1)c1ccccc1 (configuration not stated) | -6.1* | -6.1
O=[N+]([O-])c1ccc(CN2CCC(Cc3ccccc3)CC2)cc1 | i | 0.36
CC1CCCC(C)N1CCCNC(=O)c1nn(C)c2c1CSc1ccccc1-2 (configuration not stated) | i | 0.45
Cn1cccc1Cc1nnc(SCC(=O)NCc2ccccc2Cl)n1-c1ccc(F)cc1 | -7.2* | -7.2
COc1cccc(OC)c1OCCCOc1cccc2cccnc12 | -5.6* | -5.6
O=C(NC1CCCC1)c1cc2nc(-c3ccccc3)cc(-c3ccccc3)n2n1 | i | x
CCc1cccc2c1Sc1ccccc1CC2N1CCNCC1 (configuration not stated) | i | x
CC1=C(C(=O)OC2CCCC2)C(c2ccc(C)o2)C2=C(CC(c3cccs3)CC2=O)N1 (configuration not stated) | -5.7* | -5.7
CCOC(=O)COc1c(Br)cc(C2NC(=O)NC(C)=C2C(C)=O)cc1OC (configuration not stated) | i | 0.02
SMILES | KCNQ2 block | KCNQ2 pot
COc1ccccc1C1CCN(Cc2ccc(Cl)c(Cl)c2)CC1 | i | x
COC(=O)c1ccc(COc2ccccc2OC)o1 | i | 0.51
CN(C)c1ccc(S(=O)(=O)N(C)C)cc1NC(=O)Cc1cccc2ccccc12 | -7.5* | -7.5
Cc1ccc(-c2nc(S(=O)(=O)c3ccc(F)cc3)c(SCC(=O)NCC3CCCO3)o2)cc1 (configuration not stated) | i | x
COc1ccccc1CNC(=O)Cc1c[nH]c2ccccc12 | i | x
O=C(Cn1ccc2ccccc2c1=O)NCC(=O)N1CCN(c2ccc(F)cc2)CC1 | i | 0.04
O=C(NNC1=C(C(=O)C(F)(F)F)CCC1)c1cccc(O)c1 | i | 4.4
CC(C)CC(NC(=O)C1CCC(C)CC1)C(=O)NCc1ccco1 (configuration not stated) | i | x
COc1ccc([N+](=O)[O-])cc1NC(=O)CSCc1ccccc1C | i | 1.5
COCC(C)NS(=O)(=O)c1ccc(C(=O)NC(Cc2ccccc2)c2ccccc2)cc1 (configuration not stated) | -7.8* | -7.8
CCN(CC)S(=O)(=O)c1cccc(C(=O)NC(C(=O)NC2=NCCS2)C(C)C)c1 (configuration not stated) | i | 0.24
O=C(/C=C/c1ccco1)NC(=S)Nc1ccccc1N1CCCC1 | i | x
CSCCC(NC(=O)c1ccc(Cl)cc1Cl)C(=O)OC1CCCCC1=O (configuration not stated) | -8.1* | -8.1
COc1ccccc1N1CCN(/N=C/c2cccc(OC)c2OC)CC1 | -7.3* | -7.3
CN(C)c1ccc(C(=O)Nc2ccc(O)c3c(=O)cc(-c4ccccc4Cl)oc23)cc1 | -5.8* | -5.8
Cc1cccc(N(CC(=O)Nc2ccccc2-c2ccccc2)S(=O)(=O)c2ccccc2)c1C | i | x
COc1ccccc1CNC(=O)COc1ccccc1C | i | x
COc1ccc(C(C#N)=C2C=CC(=NO)C=C2)cc1 | -5.7* | -5.7
O=c1c2ccccc2n2nnnc2n1-c1ccccc1 | i | x
Cc1ccc(F)cc1NC(=O)CCOc1ccccc1 | i | x
COc1ccc(S(=O)(=O)N(CC(N)=O)C2CCCCC2)cc1Cl | -5.7* | -5.7
CCC[C@H](CN[C@@H](CNC)[C@H](C)CC)NCCc1cc(C(F)(F)F)cc(C(F)(F)F)c1 | i | x
Cc1cccc(OCC(=O)Nc2ccccc2N2CCCC2)c1C | i | x
O=c1c2ccc(Cl)cc2[nH]c(=S)n1CCC1=CCCCC1 | i | 8.7*
CCOC(=O)N1CCC(NC(=O)C2CCN(S(=O)(=O)c3cnc[nH]3)CC2)CC1 | i | 1.4
O=C(CN(C(=O)c1cc2c(s1)CCC2)C1CCCC1)NCc1cccs1 | -7.1* | -7.1
